The source of these data is PubChem BioAssay (NCI).

Compounds without any hit were thinned out: in the full panel of roughly 83,000, 20% have a hit.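 Plates (96-well) were seeded with cells, treated with compound at one concentration, and incubated for 48 hours before percent growth was determined.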 Activity calls are given as the source filed them. The calls were made as follows: active = growth percent below 10; inactive = the rest.

The subject of one experiment is SK-MEL-28 melanoma. Kind of experiment: NCI-60 one-dose screen, 48 h (100 = growth as untreated, 0 = no growth, -100 = all killed). Particulars: 10 µM unless noted.
For `COc1ccccc1-c1nc2ccc3[nH]ncc3c2c2c1CCCC2`, the growth was 89.2% (inactive).
On the same count and under the same terms, the result for `O=c1ccc2nc(-c3ccccc3)nn(-c3ccccn3)c-2c1` reads 87.2% (inactive); that for `Nc1ncc(-c2ccc3ncnc(N4CCc5cc(F)c(Cl)cc54)c3c2)cc1C=O`, 10.2% (inactive); that for `C#Cc1ccc(NC(=O)Cc2ccc(/C=C/C(=O)c3nccn3C)cc2)cc1`, 107% (inactive).
`CCCCN(CCC#N)C(N)=O`: the growth was 102% (inactive).
On the same count and under the same terms, the result for `COc1ccc(-c2cn(Cc3ccc4c(Br)cc(Br)c(O)c4n3)nn2)cc1` reads 96.3% (inactive).
Still for that read-out and setting: the value for `CCc1ccc(Cc2cnc(NC(=O)c3cc(C)oc3C)s2)cc1` was 59.5% (inactive); that for `COc1cc(/C=C/c2cc(/C=C/c3ccc(O)c(OC)c3)n(C(=O)Nc3ccc(C)cc3C)n2)ccc1O` was 5.57% (active).
Same read-out and setting: the value for `Clc1nc(N2CCC[N+]3(CC2)CC[N+]2(CCCNCC2)CC3)nc(N2CCC[N+]3(CC2)CC[N+]2(CCCNCC2)CC3)n1` (stereo not drawn) was 92.2% (inactive); that for `O=S(=O)(Nc1ccc(Br)cc1)c1ccc(-c2cnc(C3CC3)o2)cc1` was 53.5% (inactive).
In the case of `O=C1N/C(=N/N=C(c2ccccc2)c2ccccc2)S/C1=C\c1ccc(Br)cc1`, the growth was 112% (inactive).
For the compound `COc1cc(OCc2cccc(-c3ccc4c(c3)OCCO4)c2C)cc(OC)c1C=O`, the growth is 67.1% (inactive).
On the same count and under the same terms, the result for `COC(=O)c1c(C)nc(C)c2c1C(=O)C(Br)=C(NCCCCO)C2=O` reads 102% (inactive); that for `COc1ccc(CNc2c3ccccc3nc3ccccc23)cc1OC`, 35.2% (inactive); that for `COc1cc(/C=C/C(=O)c2ccc(-n3cc(CN4CCN(c5cc6c(cc5F)c(=O)c(C(=O)O)cn6C5CC5)CC4)nn3)cc2)cc(OC)c1OC`, 92% (inactive).
`CCCCCC(C)(O)C(C(=O)O)c1ccccc1` (stereo not drawn): the growth was 98.4% (inactive).
On the same count and under the same terms, the value for `C[C@@H]1N=C(c2ccc(Cl)cc2Cl)Nc2nc3ccccn3c2C1=O` was 60.7% (inactive).
On the same count and under the same terms, the result for `O=C(Nc1ccccc1)Nc1ccccc1CNc1nc(Nc2ccc(OCCN3CCCC3)cc2)ncc1Cl` reads 78.5% (inactive).
Same read-out and setting: the value for `COc1ccc(S(=O)(=O)N(C)c2oc(-c3ccc(Cl)cc3)nc2C#N)cc1` was 84.4% (inactive).
As to `COc1cccc(C(=O)Nc2cccc(NC(=O)c3ccccn3)c2)c1`, the growth was 97.5% (inactive).
Same read-out and setting: the result for `CS(=O)(=O)c1ccc(/C(=N/NC(N)=S)c2ccc(F)cc2)cc1` reads 114% (inactive); that for `CSc1nc(N)c2c(n1)NC(c1ccccc1)C1CCc3ccccc3C1=N2` (stereo not drawn), 81.5% (inactive); that for `COc1cccc(CNc2nnc(C)c(C)n2)c1O`, 109% (inactive).
On to `COc1ccc(NC(=O)CSc2oc(-c3ccccc3)nc2S(=O)(=O)c2ccc(Cl)cc2)c(OC)c1`, for which the growth is 67.1% (inactive).
For `O=C(c1ccc(F)cc1)C1CCN(CCn2c(=O)[nH]c3ccccc3c2=O)CC1`, the growth was 108% (inactive).
Same read-out and setting: the value for `CC(=O)OCC(=O)O[C@@H]1C[C@]2(C(C)C)O[C@@]1(C)[C@@H]1CC[C@@H](C)[C@H]1[C@@H]2OC(=O)/C=C/c1ccccc1` was 102% (inactive).
For `O=C(Nc1ncc(Cc2ccccc2)s1)c1cc(-c2ccccc2)nc2ccccc12`, the growth is 105% (inactive).
Still for that read-out and setting: the result for `O=c1cc(-c2nccc3c2[nH]c2ccccc23)c2cc(Cl)ccc2o1` reads 64.6% (inactive).
`O=C(CN1C(=O)NC2NC(=O)NC21)N/N=C/c1cccc([N+](=O)[O-])c1` (stereo not drawn): the growth was 111% (inactive).
In the case of `CCCCCCCCCCCCCC[n+]1ccc2c(C)c3c(c(C)c2c1)c1cc(O)ccc1n3CC`, the growth was -93.9% (active).
Still for that read-out and setting: the result for `C=C(C)[C@@H]1CCC[C@]2(C(=O)OC)CC[C@]3(C)[C@@H](CC[C@@H]4[C@@]5(C)CCCNC(C)(C)[C@@H]5CC[C@]43C)[C@@H]12` reads 94.3% (inactive); that for `COc1cc2c(cc1-c1c(C)noc1C)ncc1nc(C3CCOCC3)n(C3CCC(OC(F)F)CC3)c12` (stereo not drawn), 71.1% (inactive).
On the same count and under the same terms, the value for `O=C1CCC(C(=O)N/N=C/c2ccc([N+](=O)[O-])cc2)N1` (stereo not drawn) was 111% (inactive); that for `COc1cc(C(=O)/C=C/c2c(-c3cccs3)nc3sc(C)cn23)cc(OC)c1OC` was 21.7% (inactive).
Still for that read-out and setting: the value for `O=C(NS(=O)(=O)c1ccccc1)n1cc(-c2ccncc2)c(-c2cc(O)cc(Cl)c2)n1` was 67.6% (inactive).
In the case of `COC(CCP(=O)(c1ccccc1)c1ccccc1)(C(=O)c1ccccc1)c1ccccc1` (stereo not drawn), the growth was 89.1% (inactive).
On the same count and under the same terms, the value for `Cn1nc(-c2ccc(Cl)cc2)nc2c(=O)n(C)c(=O)nc1-2` was -64.4% (active); that for `CC1(C)CCC[C@]23C(=O)O[C@](O)(C(=O)C4=C[C@@](C)(/C=C/CCCc5ccc6ccc7cccc8ccc5c6c78)CC[C@@]42O)[C@@H]13` was -86.6% (active).
On the same count and under the same terms, the result for `COc1ccc(C2=C/C(=C\c3ccccc3O)C(=O)N2Cc2ccccc2)cc1` reads 79.9% (inactive).

In another experiment the test system is SK-MEL-2 melanoma. The experiment is described as above. Particulars: 10 µM unless noted.
Turning to `COc1ccccc1-c1nc2ccc3[nH]ncc3c2c2c1CCCC2`, the growth is 99% (inactive).
The same measure, in the same setting: the result for `O=c1ccc2nc(-c3ccccc3)nn(-c3ccccn3)c-2c1` reads 96.8% (inactive); that for `Nc1ncc(-c2ccc3ncnc(N4CCc5cc(F)c(Cl)cc54)c3c2)cc1C=O`, 8.65% (active); that for `C#Cc1ccc(NC(=O)Cc2ccc(/C=C/C(=O)c3nccn3C)cc2)cc1`, 103% (inactive).
Still for that read-out and setting: the value for `CCCCN(CCC#N)C(N)=O` was 104% (inactive); that for `COc1ccc(-c2cn(Cc3ccc4c(Br)cc(Br)c(O)c4n3)nn2)cc1` was 101% (inactive).
Turning to `CCc1ccc(Cc2cnc(NC(=O)c3cc(C)oc3C)s2)cc1`, the growth is 59.4% (inactive).
On the same count and under the same terms, the result for `COc1cc(/C=C/c2cc(/C=C/c3ccc(O)c(OC)c3)n(C(=O)Nc3ccc(C)cc3C)n2)ccc1O` reads -27.2% (active); that for `Clc1nc(N2CCC[N+]3(CC2)CC[N+]2(CCCNCC2)CC3)nc(N2CCC[N+]3(CC2)CC[N+]2(CCCNCC2)CC3)n1` (stereo not drawn), 106% (inactive).
Same read-out and setting: the value for `O=S(=O)(Nc1ccc(Br)cc1)c1ccc(-c2cnc(C3CC3)o2)cc1` was 33.6% (inactive); that for `O=C1N/C(=N/N=C(c2ccccc2)c2ccccc2)S/C1=C\c1ccc(Br)cc1` was 96.7% (inactive).
On to `COc1cc(OCc2cccc(-c3ccc4c(c3)OCCO4)c2C)cc(OC)c1C=O`, for which the growth is 58.3% (inactive).
The same measure, in the same setting: the result for `COC(=O)c1c(C)nc(C)c2c1C(=O)C(Br)=C(NCCCCO)C2=O` reads 64.7% (inactive); that for `COc1ccc(CNc2c3ccccc3nc3ccccc23)cc1OC`, 38.6% (inactive).
On the same count and under the same terms, the value for `COc1cc(/C=C/C(=O)c2ccc(-n3cc(CN4CCN(c5cc6c(cc5F)c(=O)c(C(=O)O)cn6C5CC5)CC4)nn3)cc2)cc(OC)c1OC` was 102% (inactive).
For `CCCCCC(C)(O)C(C(=O)O)c1ccccc1` (stereo not drawn), the growth was 108% (inactive).
With `C[C@@H]1N=C(c2ccc(Cl)cc2Cl)Nc2nc3ccccn3c2C1=O`, the growth is 38.2% (inactive).
`O=C(Nc1ccccc1)Nc1ccccc1CNc1nc(Nc2ccc(OCCN3CCCC3)cc2)ncc1Cl`: the growth was 49.9% (inactive).
For `COc1ccc(S(=O)(=O)N(C)c2oc(-c3ccc(Cl)cc3)nc2C#N)cc1`, the growth was 85% (inactive).
Take `COc1cccc(C(=O)Nc2cccc(NC(=O)c3ccccn3)c2)c1`: the growth was 108% (inactive).
For the compound `CS(=O)(=O)c1ccc(/C(=N/NC(N)=S)c2ccc(F)cc2)cc1`, the growth is 112% (inactive).
For the compound `CSc1nc(N)c2c(n1)NC(c1ccccc1)C1CCc3ccccc3C1=N2` (stereo not drawn), the growth was 30.1% (inactive).
Same read-out and setting: the result for `COc1cccc(CNc2nnc(C)c(C)n2)c1O` reads 106% (inactive).
Still for that read-out and setting: the result for `COc1ccc(NC(=O)CSc2oc(-c3ccccc3)nc2S(=O)(=O)c2ccc(Cl)cc2)c(OC)c1` reads 66.4% (inactive); that for `O=C(c1ccc(F)cc1)C1CCN(CCn2c(=O)[nH]c3ccccc3c2=O)CC1`, 106% (inactive).
Consider `CC(=O)OCC(=O)O[C@@H]1C[C@]2(C(C)C)O[C@@]1(C)[C@@H]1CC[C@@H](C)[C@H]1[C@@H]2OC(=O)/C=C/c1ccccc1`, for which the growth was 90.9% (inactive).
Same read-out and setting: the result for `O=C(Nc1ncc(Cc2ccccc2)s1)c1cc(-c2ccccc2)nc2ccccc12` reads 105% (inactive).
Still for that read-out and setting: the result for `O=c1cc(-c2nccc3c2[nH]c2ccccc23)c2cc(Cl)ccc2o1` reads 30.2% (inactive).
The same measure, in the same setting: the value for `O=C(CN1C(=O)NC2NC(=O)NC21)N/N=C/c1cccc([N+](=O)[O-])c1` (stereo not drawn) was 113% (inactive); that for `CCCCCCCCCCCCCC[n+]1ccc2c(C)c3c(c(C)c2c1)c1cc(O)ccc1n3CC` was -81.6% (active); that for `C=C(C)[C@@H]1CCC[C@]2(C(=O)OC)CC[C@]3(C)[C@@H](CC[C@@H]4[C@@]5(C)CCCNC(C)(C)[C@@H]5CC[C@]43C)[C@@H]12` was 94% (inactive).
Regarding `COc1cc2c(cc1-c1c(C)noc1C)ncc1nc(C3CCOCC3)n(C3CCC(OC(F)F)CC3)c12` (stereo not drawn), the growth is 63.5% (inactive).
As for `O=C1CCC(C(=O)N/N=C/c2ccc([N+](=O)[O-])cc2)N1` (stereo not drawn), the growth was 102% (inactive).
Still for that read-out and setting: the value for `COc1cc(C(=O)/C=C/c2c(-c3cccs3)nc3sc(C)cn23)cc(OC)c1OC` was 13.1% (inactive); that for `O=C(NS(=O)(=O)c1ccccc1)n1cc(-c2ccncc2)c(-c2cc(O)cc(Cl)c2)n1` was 95.5% (inactive); that for `COC(CCP(=O)(c1ccccc1)c1ccccc1)(C(=O)c1ccccc1)c1ccccc1` (stereo not drawn) was 34.7% (inactive).
Consider `Cn1nc(-c2ccc(Cl)cc2)nc2c(=O)n(C)c(=O)nc1-2`, for which the growth was -44.6% (active).
Take `CC1(C)CCC[C@]23C(=O)O[C@](O)(C(=O)C4=C[C@@](C)(/C=C/CCCc5ccc6ccc7cccc8ccc5c6c78)CC[C@@]42O)[C@@H]13`: the growth was -61.8% (active).
For the compound `COc1ccc(C2=C/C(=C\c3ccccc3O)C(=O)N2Cc2ccccc2)cc1`, the growth is 51.4% (inactive).
